Results on 40 molecules are retold here after PubChem BioAssay AID720690 (Broad Institute, 2013).

The structures appear in SMILES notation. Measured potencies and affinities stand elsewhere. The source made the active and inactive calls.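 How the source made its calls: active means every repeat run showing a signal drop whose fitted half-maximal concentration is at most twice the top tested concentration; inconclusive means repeat runs disagree, or flat partial drop, or poor fit; inactive means the rest.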

The assay is described as follows: HEK293T cytotoxicity, dose response, cytotoxicity control for miR-122 modulator project, cell-based, activator set, cherry-pick (AID 720690). As to conditions: HEK293T viability, CellTiter-Glo luminescence, 48 h; series mostly up to 26 µM.
As for `CN1C(=O)c2cc(NC(=O)c3cccc(F)c3)ccc2OC[C@@H]2O[C@@H](CC(=O)NC3CCC3)CC[C@H]21`, the molecule was called inactive.

Take `C[C@@H]1CN([C@@H](C)CO)S(=O)(=O)c2ccc(C3=CCCC3)cc2O[C@@H]1CN(C)C(=O)c1ccc(F)cc1`: the result was inactive. Turning to `COc1ccc(S(=O)(=O)N(C)C[C@@H]2Oc3cc(-c4cccc(F)c4)ccc3S(=O)(=O)N([C@@H](C)CO)C[C@H]2C)cc1`, the call was inactive. As to `CN1C(=O)c2cc(NC(=O)c3cc(F)cc(F)c3)ccc2OC[C@@H]2O[C@@H](CC(=O)O)CC[C@@H]21`, the outcome was inactive. In the case of `COc1cccc(C(=O)Nc2ccc3c(c2)C(=O)N(C)[C@@H]2CC[C@@H](CC(=O)N[C@H](C)c4ccccc4)O[C@@H]2CO3)c1`, the outcome was inactive.

For the molecule `COCC(=O)N(C)C[C@H]1Oc2cc(C#Cc3cccnc3)ccc2S(=O)(=O)N([C@@H](C)CO)C[C@H]1C`, the result was inactive. Turning to `COc1cccc(-c2ccc3c(c2)O[C@H](CN(C)C(=O)C2CCOCC2)[C@H](C)CN([C@H](C)CO)S3(=O)=O)c1`, the molecule was called inactive.

Regarding `COc1ccc(C#Cc2ccc3c(c2)O[C@H](CN(C)C(=O)CN2CCOCC2)[C@H](C)CN([C@@H](C)CO)S3(=O)=O)cc1`, the outcome was inactive. The entry for `COc1nnc(-c2ccc(N3CCOCC3)c(NC(=O)c3ccccc3)c2)c2ccccc12` is “inactive”; for `CCC(=O)N1[C@H](CO)[C@H](c2ccccc2)[C@@H]1CN(C(C)C)S(C)(=O)=O` it is “inactive”; for `COC(=O)C[C@@H]1CC[C@@H]2[C@H](COc3ccc(NC(=O)c4ccc(F)c(F)c4)cc3C(=O)N2C)O1` it is “inactive”. `COc1ccccc1CNc1nc(NCC2CC2)nc2ccsc12`: the molecule was classed as inactive. On to `C[C@@H]1CN([C@@H](C)CO)S(=O)(=O)c2ccc(C3=CCCCC3)cc2O[C@@H]1CN(C)C(=O)Cc1ccncc1`, for which the result was inactive. Regarding `C[C@@H]1CN([C@H](C)CO)C(=O)c2cc(NC(=O)Nc3ccc(C(F)(F)F)cc3)ccc2O[C@@H]1CN(C)CC1CCCCC1`, the molecule was classed as inactive. As to `COc1ccc(-c2ccc3c(c2)O[C@H](CN(C)C(=O)Nc2ccccc2F)[C@H](C)CN([C@@H](C)CO)S3(=O)=O)cc1`, the molecule was called inactive. Take `COCC(=O)Nc1ccc2c(c1)C(=O)N(C)[C@@H]1CC[C@H](CC(=O)NCCCN(C)C)O[C@H]1CO2`: the molecule was called inactive.

Consider `Cc1cc(C)nc(NS(=O)(=O)c2ccc(NC(=S)NC(=O)C3CCCC3)cc2)n1`, for which the molecule was called inactive. As for `CN1C(=O)c2cc(NC(=O)c3cccs3)ccc2OC[C@H]2O[C@@H](CC(=O)NCCN3CCCCC3)CC[C@H]21`, the molecule was called inactive.

Turning to `C[C@@H]1CN([C@@H](C)CO)S(=O)(=O)c2ccc(C#CC3CC3)cc2O[C@@H]1CN(C)C(=O)c1cccc(F)c1`, the call was inactive. The value for `CC(=O)N1[C@H](CN(C)S(=O)(=O)c2ccccc2)[C@H](c2ccccc2)[C@@H]1CO` was “inactive”; that for `COc1ccc(C(=O)C2CCCN(Cc3cccn3-c3ccccn3)C2)c(OC)c1` (stereo not given) was “inactive”; that for `CN1C(=O)c2cc(NC(=O)c3cccc(C(F)(F)F)c3)ccc2OC[C@H]2O[C@H](CC(=O)NCCN3CCCC3)CC[C@H]21` was “inactive”. With `CCNC(=O)C[C@@H]1CC[C@H]2[C@H](COc3ccc(NC(=O)c4cccc(C(F)(F)F)c4)cc3C(=O)N2C)O1`, the molecule was classed as inactive. `CN(C(=O)C12CC3CC(CC(C3)C1)C2)C1CCS(=O)(=O)C1` (stereo not given): the molecule was classed as inactive. On to `CN1C(=O)c2cc(NC(=O)Cc3ccccc3)ccc2OC[C@@H]2O[C@@H](CC(=O)NCc3ccc(Cl)cc3)CC[C@H]21`, for which the molecule was called inactive. Consider `COC(=O)C[C@H]1CC[C@@H]2[C@@H](COc3ccc(NC(=O)c4ccc(F)c(F)c4)cc3C(=O)N2C)O1`, for which the molecule was called inactive. The entry for `CC(C)C(=O)Nc1ccc2c(c1)C(=O)N(C)[C@@H]1CC[C@@H](CC(=O)NCCc3ccccc3)O[C@H]1CO2` is “inactive”; for `CC(C)(C)c1cc(NCCCn2ccnc2)n2ncc(-c3ccc(Cl)cc3)c2n1` it is “inactive”; for `Cc1cc(C(=O)Nc2ccc3c(c2)C(=O)N(C)[C@H]2CC[C@H](CC(=O)N[C@@H](C)c4ccccc4)O[C@H]2CO3)no1` it is “inactive”. For the molecule `Cc1ccccc1NC(=O)Nc1ccc2c(c1)C(=O)N(C)[C@@H]1CC[C@H](CC(=O)NCC3CC3)O[C@@H]1CO2`, the call was inactive.

For the molecule `C=CCc1c(OC)ccc2ccc(=O)oc12`, the molecule was classed as inactive. On to `CCCC(=O)Nc1ccc2c(c1)C(=O)N(C)[C@H]1CC[C@H](CC(=O)NCCN3CCCCC3)O[C@@H]1CO2`, for which the result was inactive.

Turning to `CCCC(=O)Nc1ccc2c(c1)C(=O)N(C)[C@@H]1CC[C@H](CC(=O)NCC(F)(F)F)O[C@H]1CO2`, the call was inactive. In the case of `O=C(NC[C@@H]1[C@H](c2ccccc2)[C@@H](CO)N1Cc1cccnc1)c1ccccn1`, the call was inactive. Regarding `CNc1nc(NCC2CCCCC2)c2sccc2n1`, the result was inactive. The entry for `Cc1[nH]c(=O)c(C#N)cc1-c1ccccc1` is “inactive”; for `CNC(=O)C[C@@H]1CC[C@@H]2[C@@H](COc3ccc(NC(=O)c4ccccc4OC)cc3C(=O)N2C)O1` it is “inactive”; for `CNC(=O)C[C@H]1CC[C@@H]2[C@H](COc3ccc(NC(=O)c4ccc(OC)cc4)cc3C(=O)N2C)O1` it is “inactive”.

For the molecule `COc1cccc(CNC(=O)C[C@H]2CC[C@@H]3[C@H](COc4ccc(NC(C)=O)cc4C(=O)N3C)O2)c1`, the call was inactive. Regarding `CNC(=O)C[C@@H]1CC[C@@H]2[C@@H](COc3ccc(NC(=O)Cc4cccs4)cc3C(=O)N2C)O1`, the molecule was classed as inactive.
